In the library only some 4.9% were active in any assay of this set; here they are far more common.
SKKanGAS inh: inhibitors of SKKanGAS S. pyogenes growth in kanamycin (SK-promoter or general growth effect) | 300,000 tested, 1.3% active | inhibition, % at 7.5 µM | BacTiter-Glo, 6 h;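 active means mean replicate score, as percent of positive control median, at least 50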;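 further: strain carries kanamycin resistance gene driven by streptokinase promoter and grows in 40 µg/ml kanamycin; loss of luminescence reflects streptokinase promoter inhibition or plain growth inhibition; 0% = median of DMSO wells and 100% = positive control at its reference dose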
NALP1 yeast inh: blocks the NALP1 inflammasome reconstituted in yeast; 280,000 tested, 0.61% active; inhibition, % at 10 µM; AID 2071; S. cerevisiae NALP1/ASC/caspase-1 growth, X-gal OD620, 72 h; in the data active means inhibition mostly above about 24%, no sharp cut-off; inactive means mostly below about 32%
TIM10 inh: growth inhibitors of TIM10 yeast strain. S. cerevisiae TIM10 strain growth, BacTiter-Glo luminescence, 24 h. 330,000 tested, 1.4% active. inhibition, % at 10 µM;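 active means inhibition of 40% or more at the single tested concentration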;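 further: wild-type TIM10 isogenic control strain grown at permissive 25 °C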
tim10-1 inh: growth inhibitors of tim10-1 mutant yeast. S. cerevisiae tim10-1 ts strain growth, BacTiter-Glo, 24 h. inhibition, % at 20 µM. 330,000 tested, 2.2% active. AID 463190;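 active means inhibition of at least 40%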;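 further: mutant grown at 25 °C; 0% = DMSO wells with yeast and 100% = wells holding no yeast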
NALP3 yeast inh: inhibitors of NALP3 inflammasome in yeast; 330,000 tested, 0.39% active; Yeast reconstituted NLRP3/ASC/caspase-1, beta-gal luminescence, 24 h; inhibition, % at 10 µM;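 active means inhibition of 50% or more; inactive means inhibition below 50%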;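 further: plate controls were induced DMSO wells for no effect and uninduced yeast grown without galactose for full effect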
tim23-1 inh: growth inhibitors of tim23-1 mutant yeast; S. cerevisiae tim23-1 growth, BacTiter-Glo luminescence, 24 h; inhibition, % at 20 µM; 330,000 tested, 1.3% active; AID 463212;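 active means growth inhibition of the mutant yeast at or above 50%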;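 further: temperature-sensitive mutant grown at 25 °C; plate controls were DMSO-treated mutant yeast for no effect and medium wells lacking yeast for full effect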
* marks the source's active call; other numbers are inactive results; . = not tested or not shown.

SMILES	SKKanGAS inh	NALP1 yeast inh	TIM10 inh	tim10-1 inh	NALP3 yeast inh	tim23-1 inh
O=C(OCc1ccc(COC(=O)c2ccc(O)cc2)cc1)c1ccc(O)cc1	58*	20	11	22	19	14
CCc1ccc(C2C(C#N)=C(N)C(C#N)(C#N)C3=CCC(C(C)(C)C)CC32)cc1 (stereo unspecified)	85*	-30	33	33	-6	38
N#C/C(=C/c1ccc(N2CCOCC2)o1)c1ccc(Br)cc1	15	7	29	29	42	26
CCc1cc2cc(C)cc(C)c2nc1SCC(=O)N1CCN(C(=O)c2ccco2)CC1	.	11	-8	3	20	20
Cc1ccc(C(=O)NCC(=O)N2CCCN(C)CC2)cc1C	.	.	1	0	5	15
O=C(c1ccc(Cl)cc1)c1cnc(Nc2ccccc2Cl)s1	75*	18	25	23	15	17
COc1cc(OC)c2cc(C(=O)N/N=C/c3ccccc3O)[nH]c2c1	103*	-6	21	1	20	26
O=C1N/C(=N\c2ccccn2)SC1Cc1ccc(Cl)cc1 (stereo unspecified)	50*	-6	-4	8	6	-10
O=S(=O)(c1cccs1)N1CN(C2CCCCC2)c2nc3ccccc3nc21	16	-4	11	8	11	34
COc1ccc(/C=C/C(=O)NNC(=O)c2ccncc2)c(OC)c1	.	.	9	5	3	6
O=C(NNC(=S)NC(=O)c1ccccc1[N+](=O)[O-])c1ccccc1	0	5	17	9	29	14
O=c1[nH]cnc(O)c1C(c1ccc2c(c1)OCO2)c1c(O)nc[nH]c1=O	-10	28*	-8	-17	16	5
CCCCCC(=O)Nc1ncc2c(n1)CC(c1cccs1)CC2=O (stereo unspecified)	1	38*	11	-5	26	3
CC(C)(C)NC(=O)CCC1COc2ccccc2O1 (stereo unspecified)	7	6	0	3	8	15
O=C1/C(=C/c2cccnc2)Oc2cc(OS(=O)(=O)c3ccc(Cl)cc3)ccc21	13	41*	26	21	15	4
Cc1cccc(C)c1OCC(=O)Nc1ccccc1N1CCCCC1	86*	8	16	15	20	16
O=C(COC(=O)c1ccccc1)NCc1ccco1	0	-6	-15	-12	8	-8
CSc1ccccc1C(=O)N1CCN(c2cccc(Cl)c2)CC1	-6	-9	-20	-40	1	6
COc1cc(/C=C/c2ccc3c(Br)cc(Br)c(O)c3n2)ccc1O	97*	5	.	.	.	.
Cc1cc(C(=O)Nc2ccc3c(c2)OCCO3)ccc1[N+](=O)[O-]	5	41*	-5	-1	18	9
Cc1ccc(C(=O)OCC(=O)NCc2ccco2)cc1	3	41*	4	20	20	4
CCN1C(=NCCc2c[nH]c3ccccc23)N[C@@H](c2ccccc2)[C@H](C(=O)OC)[C@H]1C	-4	20	0	9	15	15
COc1ccc(NC(=S)N=Nc2c(O)[nH]c3ccccc23)cc1	95*	.	13	13	31	5
O=S(=O)(Cc1cc(NCc2ccccc2)nc(-c2ccccn2)n1)c1ccccc1	56*	10	-1	10	24	-15
C[C@@H](O)[C@H]1C(=O)N2C(C(=O)O)=C(S[C@@H]3CN[C@H](C(=O)N(C)C)C3)[C@H](C)[C@H]12	110*	.	.	.	.	.
CNC(CC(=O)c1ccc([N+](=O)[O-])cc1)C(Cl)(Cl)Cl (stereo unspecified)	.	115*	.	.	.	.
O=C(CCC(=O)Nc1cccc(Cl)c1)N/N=C/c1cc([N+](=O)[O-])ccc1O	100*	-2	8	9	29	-16
O=C(COc1c(Cl)cc(Cl)cc1Cl)c1ccc(Cl)cc1	-9	31	-4	18	12	3
Cc1ccc(C2=N/C(=C/c3cccs3)C(=O)N2Nc2ccccc2)cc1	2	24	18	21	-2	28
CC(NS(=O)(=O)c1cn(C)c(=O)n(C)c1=O)c1ccccc1 (stereo unspecified)	-3	7	3	3	16	-8

Screening data from PubChem.
